Our source for the growth values is PubChem BioAssay (NCI).

The panel holds about 83,000 compounds, 20% with a hit somewhere; the sample as a whole holds those more often.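 Negative percent growth values reflect cell death: -40 means 40% of the cells present at the start died, and -100 means all died.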 Values without a mark were called inactive. Calls of active or inactive are those of the source. Rule for the calls: active = growth percent below 10; inactive = the rest.

Test systems include NCI-H23 lung; NCI-H226 lung; NCI-H322M lung; HOP-62 NSCLC; NCI-H460 lung; HOP-92 NSCLC; NCI-H522 lung; A549/ATCC NSCLC; 786-0 renal; COLO 205 colon; DU-145 prostate; K-562 leukemia; MALME-3M melanoma; MDA-MB-231 breast; RXF 393 renal; SF-268 CNS; SF-295 CNS; SF-539 CNS; UACC-257 melanoma; M14 melanoma.
Common to all, as to assay: NCI-60 one-dose screen, 48 h (100 = growth as untreated, 0 = no growth, -100 = all killed)
Settings in all cases: 10 µM unless noted

In the case of `COc1ccc(/C=C/C(=O)c2ccc(NC(=O)CSc3nnc(-c4cc(OC)c(OC)c(OC)c4)o3)cc2)cc1`, the growth in the assay with NCI-H23 lung is -17% (active); with NCI-H226 lung, 12.9%; in the assay with NCI-H322M lung it was 20.2%; in the assay on HOP-62 NSCLC, 43.8%; with NCI-H460 lung, 14.5%; in the assay with HOP-92 NSCLC it was -55.4% (active). Moreover, the growth in the assay on NCI-H522 lung was -76.4% (active); in the assay on A549/ATCC NSCLC, 7.85% (active); with 786-0 renal, -58.4% (active); with COLO 205 colon, -61.1% (active); in the assay on DU-145 prostate, 4.04% (active); in the assay with K-562 leukemia, -52.2% (active). Also, the growth in the assay on MALME-3M melanoma is -70.7% (active); in the assay with MDA-MB-231 breast, -80.7% (active); in the assay with RXF 393 renal, -84.3% (active); with SF-268 CNS, -76.7% (active); with SF-295 CNS it was 57.6%; in the assay on SF-539 CNS, -90.3% (active). For the same compound, the growth in the assay with UACC-257 melanoma is 40.1%; in the assay on M14 melanoma, -60.1% (active).

In the case of `CCCCC(=O)Nc1nc2ccc(SCCC)cc2s1`, the growth in the assay on NCI-H23 lung is 68.5%; with NCI-H226 lung it was 49.7%; in the assay on NCI-H322M lung, 82.4%; in the assay on HOP-62 NSCLC, 51.8%; with NCI-H460 lung it was 32%; in the assay with HOP-92 NSCLC, 20.8%. Besides, the growth with NCI-H522 lung is 28.8%; in the assay on A549/ATCC NSCLC, 35.8%; with 786-0 renal, 65%; in the assay with COLO 205 colon, 51.6%; in the assay on DU-145 prostate, 67.4%; in the assay on K-562 leukemia, 16.5%. For the same compound, the growth was 50% in the assay on MALME-3M melanoma; 51.9% in the assay on MDA-MB-231 breast; 45.9% in the assay on RXF 393 renal; 61.6% in the assay with SF-268 CNS; 45.1% in the assay on SF-295 CNS; 50.5% in the assay on SF-539 CNS. Moreover, the growth in the assay with UACC-257 melanoma is 66.8%; with M14 melanoma, 37.3%.

For `COc1ccc(-c2nnc(SCC(=O)Nc3ccc(C(=O)/C=C/c4ccc(OC)c(OC)c4)cc3)o2)cc1`, the growth in the assay on NCI-H23 lung was 91.9%; in the assay on NCI-H226 lung, 86.2%; with NCI-H322M lung, 94.6%; in the assay with HOP-62 NSCLC, 73.6%; in the assay with NCI-H460 lung, 95.1%; in the assay on HOP-92 NSCLC, 81.3%. Moreover, the growth was 68.4% with NCI-H522 lung; 77.7% in the assay on A549/ATCC NSCLC; 106% with 786-0 renal; 102% with COLO 205 colon; 93.7% in the assay with DU-145 prostate; 61.7% with K-562 leukemia. For the same compound, the growth in the assay on MALME-3M melanoma is 100%; in the assay with MDA-MB-231 breast it was 96.6%; with RXF 393 renal it was 104%; in the assay with SF-268 CNS, 98.2%; with SF-295 CNS, 96.5%; in the assay with SF-539 CNS, 96%. Further, the growth in the assay with UACC-257 melanoma is 73.7%; in the assay with M14 melanoma, 105%.

Consider `O=C(Nc1ccc(-n2ccc3c(NC(=O)c4ccccc4)ncnc32)cc1)Nc1cccc(Cl)c1Cl`, for which the growth in the assay on NCI-H23 lung is -13.7% (active); in the assay with NCI-H226 lung it was -37.6% (active); in the assay with NCI-H322M lung, 43.9%; in the assay with HOP-62 NSCLC it was -32% (active); in the assay on NCI-H460 lung it was -48.4% (active); in the assay with HOP-92 NSCLC, -21.1% (active). The growth was -31.6% (active) in the assay with NCI-H522 lung; -69.6% (active) in the assay on A549/ATCC NSCLC; 6.42% (active) in the assay with 786-0 renal; 15.9% in the assay with COLO 205 colon; 1.29% (active) in the assay on DU-145 prostate; 12.5% in the assay on K-562 leukemia. For the same compound, the growth is 2.21% (active) in the assay on MALME-3M melanoma; -9.33% (active) in the assay with MDA-MB-231 breast; -76.1% (active) in the assay with RXF 393 renal; -26.8% (active) in the assay with SF-268 CNS; -47.9% (active) in the assay with SF-295 CNS; -10.4% (active) in the assay on SF-539 CNS. For the same compound, the growth in the assay on UACC-257 melanoma is 12.2%; in the assay on M14 melanoma, -6.74% (active).

On to `CCc1cccc(-c2ccccc2)c1`, for which the growth in the assay on NCI-H23 lung is 107%; in the assay with NCI-H226 lung, 109%; in the assay on NCI-H322M lung it was 107%; in the assay with HOP-62 NSCLC it was 101%; in the assay on NCI-H460 lung, 108%; in the assay with HOP-92 NSCLC, 92.9%. Further, the growth was 106% in the assay with NCI-H522 lung; 104% in the assay with A549/ATCC NSCLC; 98.8% with 786-0 renal; 105% in the assay with COLO 205 colon; 110% in the assay on DU-145 prostate; 109% with K-562 leukemia. The growth in the assay on MALME-3M melanoma was 114%; with MDA-MB-231 breast it was 114%; in the assay on RXF 393 renal, 130%; in the assay on SF-268 CNS it was 108%; in the assay with SF-295 CNS it was 107%; in the assay on SF-539 CNS it was 97.6%. The growth in the assay on UACC-257 melanoma is 99.1%; in the assay on M14 melanoma, 92.6%.

Regarding `CN1CCN(CC(O)COc2c(Br)c(Br)c(Br)c3c2OC(C)(C)C3)CC1` (stereo not given), the growth was 82.4% with NCI-H23 lung; 99.2% with NCI-H226 lung; 73% with NCI-H322M lung; 16.4% in the assay with HOP-62 NSCLC; 23% with NCI-H460 lung; -3.44% (active) in the assay on HOP-92 NSCLC. For the same compound, the growth in the assay with NCI-H522 lung is 42.6%; in the assay on A549/ATCC NSCLC, 63.6%; in the assay with 786-0 renal it was 11.8%; with COLO 205 colon, -45.3% (active); in the assay with DU-145 prostate it was 89.9%; in the assay with K-562 leukemia, -16.5% (active). Besides, the growth with MALME-3M melanoma is -36.9% (active); with MDA-MB-231 breast it was 49.7%; with RXF 393 renal, 29.4%; in the assay with SF-268 CNS, 63.8%; in the assay on SF-295 CNS it was 38.7%; with SF-539 CNS, 58.3%. In addition, the growth in the assay on UACC-257 melanoma is 99.9%; with M14 melanoma, -53.5% (active).

For `Cc1ccc(-c2cn3cc([N+](=O)[O-])ccc3n2)cc1`, the growth in the assay on NCI-H23 lung was 83.5%; in the assay on NCI-H226 lung, 72.2%; in the assay on NCI-H322M lung, 95.9%; with HOP-62 NSCLC, 91.4%; in the assay with NCI-H460 lung, 97.6%; with HOP-92 NSCLC, 110%. For the same compound, the growth in the assay with NCI-H522 lung is 71.3%; in the assay with A549/ATCC NSCLC, 85.5%; with 786-0 renal, 91.9%; with COLO 205 colon, 94.4%; in the assay with DU-145 prostate, 68.8%; with K-562 leukemia, 82%. The growth with MALME-3M melanoma was 103%; in the assay with MDA-MB-231 breast, 79.1%; in the assay with RXF 393 renal, 90.4%; with SF-268 CNS it was 77.3%; in the assay on SF-295 CNS, 101%; in the assay on SF-539 CNS it was 91.2%. Further, the growth in the assay with UACC-257 melanoma is 87.4%; with M14 melanoma it was 72.5%.

Regarding `CCc1c(C)c2cc3c(c(C)c2oc1=O)OCC(=O)N3`, the growth with NCI-H23 lung was 63.5%; in the assay on NCI-H226 lung it was 52.4%; in the assay on NCI-H322M lung, 60.7%; with HOP-62 NSCLC, 73.5%; in the assay with NCI-H460 lung, 43.2%; with HOP-92 NSCLC, 50.7%. In addition, the growth in the assay on NCI-H522 lung is 58.2%; with A549/ATCC NSCLC, 47%; in the assay on 786-0 renal it was 48.2%; in the assay with COLO 205 colon it was 83%; with DU-145 prostate, 72.5%; in the assay with K-562 leukemia, 82.5%. For the same compound, the growth was 79% with MALME-3M melanoma; 65.6% in the assay with MDA-MB-231 breast; 68% in the assay with RXF 393 renal; 68.3% with SF-268 CNS; 71.7% in the assay with SF-295 CNS; 67.8% in the assay on SF-539 CNS. For the same compound, the growth in the assay on UACC-257 melanoma was 84.3%; in the assay on M14 melanoma, 88.8%.
